# Values without a mark were called inactive. Records with an inconclusive call do not appear. Entries that show only a call come without a potency. For some of these results: Results with a measured potency or affinity are listed apart. Activity calls are given as the source filed them. Unless noted, how the calls were made is not given here.
# Columns and labels:
# [1] = Ebola virus entry assay, green fluorescence channel
# [2] = Ebola virus entry assay, blue channel fluorescence
# [3] = Ebola virus entry assay, ratio channel
# [4] = Ebola virus entry assay, green channel fluorescence
# [5] = Ebola virus entry assay, reporter ratio channel; Channel type: primary
# [6] = Ebola virus entry assay, blue channel (ratio component)
# [7] = qHTS assay for measurement of the activity of small molecule inhibitors on Zika virus induced Caspase-3 activity in human iPSC derived neural progenitor cells (hNPCs) (AID 1224857; active means well fitted inhibition curve with a large enough effect; further: nearly all actives have a fitted effect of over 65% in size); conditions: hNPCs ZIKV-induced caspase-3/7, Caspase-Glo luminescence, 6 h; series mostly up to 45.7 µM
# Summary of the method: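 After overnight (16–20 h) culture at 350 cells/well, hNPCs get compound, then ZIKV 2 FFU/cell one hour later. Six hours on, Caspase-Glo 3/7 is added and luminescence measured.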
# [8] = qHTS assay for measurement of the activity of small molecule inhibitors on Zika virus induced Caspase-3 activity in human astrocytoma cells (AID 1224859; active means well fitted inhibition curve with a large enough effect); conditions: SNB-19 ZIKV-induced caspase-3/7, luminescence, 6 h; series mostly up to 45.7 µM
# Summary of the method: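 Inhibition of Zika-induced caspase-3/7 activity: SNB-19 cells, 1 h compound pretreatment, ZIKV 2 FFU/cell for 6 h at 37 C, Caspase-Glo luminescence read-out.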
Structure (SMILES),efficacy [1] [%],outcome [2],outcome [3],outcome [4],outcome [5],outcome [6],AC50 [2],Potency [7],outcome [8]
C#C[C@]1(OC(C)=O)CC[C@H]2[C@@H]3CCC4=C[C@@H](OC(C)=O)CC[C@@H]4[C@H]3CC[C@@]21C,-36.9,inactive,inactive,inactive,inactive,inactive,–,–,–
O=C1c2ccccc2S(=O)(=O)N1CCCCN1CCN(c2ncccn2)CC1,29.9,inactive,inactive,inactive,inactive,inactive,–,–,–
CC(=O)N[C@H]1[C@H]([C@H](O)[C@H](O)CO)OC(C(=O)O)=C[C@@H]1N=C(N)N,-18.6,–,inactive,inactive,inactive,inactive,2820 nM (active),–,–
CN(C)C(=O)Nc1ccc(Cl)c(Cl)c1,15.7,inactive,inactive,inactive,inactive,inactive,–,–,–
CCCNC(C)(C)COC(=O)c1ccccc1,-21,inactive,inactive,inactive,inactive,inactive,–,–,–
COc1ccc(C(Cl)=C(c2ccc(OC)cc2)c2ccc(OC)cc2)cc1,25.3,inactive,inactive,inactive,inactive,inactive,–,–,–
CC1(C)[C@@H]2CC[C@@]1(C)C(=O)C2,9.79,inactive,inactive,inactive,inactive,inactive,–,–,–
CC(=O)OC/C=C(C)/C=C/C=C(C)/C=C/C1=C(C)CCCC1(C)C,-18.2,inactive,inactive,inactive,inactive,inactive,–,–,–
Cc1c(N)c(=O)n(-c2ccccc2)n1C,-25.5,inactive,inactive,inactive,inactive,inactive,–,–,–
CCNC(=O)NCc1cccc(Cl)c1,7,inactive,inactive,inactive,inactive,inactive,–,–,–
C[N+](C)(C)CCOC(=O)CCC(=O)OCC[N+](C)(C)C,18.3,inactive,inactive,inactive,inactive,inactive,–,–,–
CCCSS/C(CCO)=C(\C)N(C=O)Cc1cnc(C)nc1N,-15.5,inactive,inactive,inactive,inactive,inactive,–,–,–
O=C1OC(c2ccc(O)cc2)(c2ccc(O)cc2)c2ccccc21,-10.1,inactive,inactive,inactive,inactive,inactive,–,–,–
CCCCCC(N)=O,10.6,inactive,inactive,inactive,inactive,inactive,–,–,–
c1ccc(CC2=NCCN2)cc1,-17.9,inactive,inactive,inactive,inactive,inactive,–,–,–
CC(C)Cc1ccc(C(C)C(=O)OCc2ccccn2)cc1 (stereo not given),-17.6,inactive,inactive,inactive,inactive,inactive,–,–,–
CCCc1ncc(C(=O)O)s1,-25.8,inactive,inactive,inactive,inactive,inactive,–,–,–
N[C@@H](Cc1c[nH]c2ccc(O)cc12)C(=O)O,27.4,inactive,inactive,inactive,inactive,inactive,–,–,–
COc1ccc2[nH]c(S(=O)Cc3ncc(C)c(OC)c3C)nc2n1 (stereo not given),29.9,inactive,inactive,inactive,inactive,inactive,–,–,–

Structure (SMILES),efficacy [1] [%],outcome [2],outcome [3],outcome [4],outcome [5],outcome [6],AC50 [2],Potency [7],outcome [8]
Cc1ncc(COP(=O)(O)O)c(C=O)c1O,-34.1,inactive,inactive,inactive,inactive,inactive,–,–,–
OCc1ccccc1O,-17.7,inactive,inactive,inactive,inactive,inactive,–,–,–
O=C(Nc1ccc(C(=O)O)c(O)c1)c1ccccc1,-10.4,inactive,inactive,inactive,inactive,inactive,–,–,–
O=C(O)c1cccnc1Nc1cccc(C(F)(F)F)c1,-25.4,inactive,inactive,inactive,inactive,inactive,–,–,–
O=c1[nH]c(=O)c2[nH]c(=O)[nH]c2[nH]1,22,inactive,inactive,inactive,inactive,inactive,–,–,–
COc1nc(C)nc(Cl)c1NC1=NCCN1,-23.1,inactive,inactive,inactive,inactive,inactive,–,–,–
CCCc1ncc(C[n+]2ccccc2C)c(N)n1,-20.5,inactive,inactive,inactive,inactive,inactive,–,–,–
CN1C(=O)CC(c2ccccc2)C1=O (stereo not given),12.2,inactive,inactive,inactive,inactive,inactive,–,–,–
C[N+](C)(C)CCCCCCCCCC[N+](C)(C)C,-18,inactive,inactive,inactive,inactive,inactive,–,–,–
O=C(O)CCC(=O)c1ccc(-c2ccccc2)cc1,17.7,inactive,inactive,inactive,inactive,inactive,–,–,–
Cn1c(=O)c2c(ncn2CC2OCCO2)n(C)c1=O,-17.6,inactive,inactive,inactive,inactive,inactive,–,–,–
CCCc1nc(C)c2c(=O)[nH]c(-c3cc(S(=O)(=O)N4CCN(CC)CC4)ccc3OCC)nn12,25.4,inactive,inactive,inactive,inactive,inactive,–,–,–
CCOC(=O)c1cc(=O)c2c(OCC(COc3cccc4oc(C(=O)OCC)cc(=O)c34)OC(=O)[C@@H](N)CCCCN)cccc2o1,-21.2,inactive,inactive,inactive,inactive,inactive,–,–,–
CCCCCN(CCCCC)C(=O)C(CCC(=O)O)NC(=O)c1ccc(Cl)c(Cl)c1 (stereo not given),12.6,inactive,inactive,inactive,inactive,inactive,–,–,–
NC(=O)CCCCC1CCSS1 (stereo not given),19.1,inactive,inactive,inactive,inactive,inactive,–,–,–
CCN(CC)CCN,-14.9,inactive,inactive,inactive,inactive,inactive,–,–,–
CCOCCOC(=O)/C=C/c1ccc(OC)cc1,19.6,inactive,inactive,inactive,inactive,inactive,–,–,–
CC(=O)/C=C/C=C1/C2CCC(C2)C1(C)C (stereo not given),-14.5,inactive,inactive,inactive,inactive,inactive,–,–,–
CO/N=C(\C(=O)O)c1csc(NC(=O)CCl)n1,7.58,inactive,inactive,inactive,inactive,inactive,–,–,–

Structure (SMILES),efficacy [1] [%],outcome [2],outcome [3],outcome [4],outcome [5],outcome [6],AC50 [2],Potency [7],outcome [8]
Cc1ccc(S(=O)(=O)NC(=O)NC2CCCC2)cc1,-11.6,inactive,inactive,inactive,inactive,inactive,–,–,–
NNC(=O)CP(=O)(c1ccccc1)c1ccccc1,11.5,inactive,inactive,inactive,inactive,inactive,–,–,–
CC(C)(Oc1ccc(CCNC(=O)c2ccc(Cl)cc2)cc1)C(=O)O,-16.5,inactive,inactive,inactive,inactive,inactive,–,–,–
CNC(=O)c1cnn(-c2nc(N)c3ncn([C@@H]4O[C@H](CO)[C@@H](O)[C@H]4O)c3n2)c1,20.7,inactive,inactive,inactive,inactive,inactive,–,–,–
CC(C)(C)c1ccc(C(=O)CCCCl)cc1,-23.2,inactive,inactive,inactive,inactive,inactive,–,–,–
CCCCC(CC)COC(=O)C(C#N)=C(c1ccccc1)c1ccccc1 (stereo not given),53.9,inactive,inactive,inactive,inactive,inactive,–,–,–
NS(=O)(=O)c1cc2c(cc1Cl)CN(C1CCCCC1)C2=O,30.3,inactive,inactive,inactive,inactive,inactive,–,–,–
CCCCC1(COC(=O)CCC(=O)O)C(=O)N(c2ccccc2)N(c2ccccc2)C1=O,-12.3,inactive,inactive,inactive,inactive,inactive,–,–,–
CCn1cc(C(=O)O)c(=O)c2cc(F)c(N3CCNCC3)nc21,-17.3,inactive,inactive,inactive,inactive,inactive,–,–,–
COc1ccc(OC(=O)N(CC(=O)O)Cc2ccc(OCCc3nc(-c4ccccc4)oc3C)cc2)cc1,-17,inactive,inactive,inactive,inactive,inactive,–,–,–
Oc1ccc(O)cc1,16.5,inactive,inactive,inactive,inactive,inactive,–,–,–
O=S(=O)(c1cccc2cnccc12)N1CCCNCC1,-11.7,inactive,inactive,inactive,inactive,inactive,–,–,–
O=c1[nH]c(=O)c2ccccc2o1,15,inactive,inactive,inactive,inactive,inactive,–,–,–
C[C@]12C=CC(=O)C=C1CC[C@@H]1[C@@H]2CC[C@@]2(C)[C@H]1CC[C@]2(C)O,-14,inactive,inactive,inactive,inactive,inactive,–,inactive,inactive
Cc1cccc(Cc2cnc[nH]2)c1C,-25,inactive,inactive,inactive,inactive,inactive,–,inactive,inactive
CCc1cccc2c3c([nH]c12)C(CC)(CC(=O)O)OCC3 (stereo not given),8.5,inactive,inactive,inactive,inactive,inactive,–,–,–
CN1CCN(c2c(F)cc3c(=O)c(C(=O)O)cn(CCF)c3c2F)CC1,-28.9,inactive,inactive,inactive,inactive,inactive,–,–,–
CCN(CC)CC(=O)OCC(=O)[C@@]1(O)CC[C@H]2[C@@H]3CCC4=CC(=O)CC[C@]4(C)[C@H]3[C@@H](O)C[C@@]21C,17.3,inactive,inactive,inactive,inactive,inactive,–,–,–
